TDP1 cell noCPT – qHTS for Inhibitors of human tyrosyl-DNA phosphodiesterase 1 (TDP1): qHTS in cells in absence of CPT. hit rate 15% among 420,000. Potency, µM (highest dose often 46.2 µM), for the others: at the highest dose activity change, negative = growth inhibition, hits mostly inhibitors. DT40 Tdp1-/- hTDP1 cells, no CPT, ATP luminescence, 48 h; further: nearly all actives have a fitted effect of over 55% in size
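Compound effects on proliferation are scored in DT40 Tdp1-/-;hTDP1 cells in the absence of CPT. ATP levels (CellTiter-Glo luminescence) are recorded after a ≥48 hr, 37 °C incubation.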
KB-3-1 cytotox – qHTS assay for MDR1-selective chemotherapeutics: Primary screen using the parental adenocarcinoma cell KB-3-1; KB-3-1 viability, CellTiter-Glo ATP luminescence, 72 h; Potency, µM (doses to about 46.1 µM), usual class: cytotoxic; hit rate 1.4% among 400,000; AID 1347075, 2019; further: nearly all actives have a fitted effect of over 60% in size
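Using CellTiter-Glo luminescence, growth of non-resistant KB-3-1 adenocarcinoma cells is assessed 72 h after pin-tool compound addition at 37 °C. Normalized responses across the concentration series yield fitted curves.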
HT1080 IDH1KD tx – qHTS for induction of synthetic lethality in tumor cells producing 2HG: qHTS for the HT-1080-IDH1KD cell line; HT-1080 IDH1 knockdown viability, ATP luminescence, 48 h; Potency, µM (series often up to 46.1 µM), for inactives: at the highest dose activity, negative = toxicity, hits mostly cytotoxic; hit rate 2% among 360,000; AID 686971, 2013;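 further: 0% = DMSO wells and -100% = cell-free medium wells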
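Using the IDH1-knockdown HT-1080 line run in the same batch and compound series as the NT line, viability after 48 h at 37 °C was determined by CellTiter-Glo luminescence and expressed as % activity.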
KB-V1 MDR tox – qHTS assay for MDR1-selective chemotherapeutics: Primary screen using the drug-selected MDR subline cells KB-V1; KB-V1 MDR cells viability, CellTiter-Glo, 72 h; Potency, µM (highest dose often 46.1 µM), most hits filed as cytotoxic; hit rate 3.4% among 400,000; AID 1347076, 2019; further: nearly all actives have a fitted effect of over 60% in size
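Cytotoxicity via CellTiter-Glo luminescence after 72 h compound exposure at 37 degrees C. Cells: drug-selected KB-V1 line, DMEM phenol-red free plus 10% FBS. Compounds tested at multiple concentrations; normalized data fitted to concentration-effect curves.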
HT1080NT lethal – qHTS for induction of synthetic lethality in tumor cells producing 2HG: qHTS for the HT-1080-NT fibrosarcoma cell line | HT-1080-NT fibrosarcoma viability, CellTiter-Glo ATP luminescence, 48 h | Potency, µM (titrated, usually from 46.1 µM), inactives show top-dose activity, negative = less viability, actives largely listed as cytotoxic | hit rate 1.6% among 360,000 | AID 686970, 2013;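 further: NT is the 2HG producing partner of a matched IDH1 knockdown line; 0% = DMSO-treated cells and -100% = media-only wells without cells; nearly all actives have a fitted effect of over 55% in size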
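Compounds were tested in concentration-response format on HT-1080-NT cells for 48 hours at 37 degrees C. Cell viability came from CellTiter-Glo luminescence; curves were classified by r2, response magnitude and activity.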
TDP1 cell CPT – qHTS for Inhibitors of human tyrosyl-DNA phosphodiesterase 1 (TDP1): qHTS in cells in presence of CPT | hit rate 12% among 420,000 | chicken DT40 Tdp1-/-;hTDP1 cells + 20 nM CPT, ATP luminescence, 48 h | Potency, µM (titrated, usually from 46.2 µM), without a hit: top-dose activity change, negative = growth inhibition, usual class: inhibitors | AID 686979, 2013; further: nearly all actives have a fitted effect of over 55% in size
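Cell growth measured by CellTiter-Glo luminescence after a minimum 48 h, 37 C compound exposure with 20 nM CPT in Tdp1-knockout DT40 cells stably expressing hTDP1, seeded 400/well; qHTS titration format.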
* marks the source's active call; other numbers are inactive results; i = inactive; u = inconclusive; x = not tested or not shown; [ ] = another dose, or the depositor's remark. Compounds with a hit are over-represented: about 19% of the library has one in this group of screens. The call rests on the fitted dose curve; in most records, active means well fitted curve in the direction sought with a large enough effect; inconclusive means small, poorly fitted or top-dose-only effect, or another doubt; inactive means no such curve, though single readings can be large; an effect the other way counts as inactive or inconclusive. Unless noted, on the % scale 0 is the no-effect control and ±100 the full control effect; potency means the concentration at half of the fitted maximal effect.

SMILES	TDP1 cell noCPT	KB-3-1 cytotox	HT1080 IDH1KD tx	KB-V1 MDR tox	HT1080NT lethal	TDP1 cell CPT
CN(C(=O)C1CCC(=O)N(CCc2ccc(Cl)cc2)C1)C1CCOCC1 (configuration not stated)	0%	x	1%	x	10%	-5%
COc1cccc(Nc2nc3c(S(=O)(=O)c4cc(C)ccc4C)nnn3c3ccsc23)c1	u	i	x	i	x	-25%
Cc1ccc(C(=O)NC(=S)NNS(=O)(=O)c2ccccc2)cc1	-17%	i	-5%	i	-3%	0%
COc1ccc(-c2nnn(CC(=O)N(CC(=O)NCCC(C)C)Cc3cccs3)n2)cc1OC	u	i	-23%	i	5%[9.24 µM]	u
C=C1C(=O)O[C@H]2[C@H]1[C@@H](O)CC(=C)[C@@H]1CC(=O)[C@@H](C)[C@H]21	6.5µM*	i	u	i	u	5.2µM*
CCNS(=O)(=O)c1ccc(OC)c(C(=O)NC2CCCCC2)c1	-7%	i	5%	i	5%	-4%
CCOC(=O)N1CCc2cc(OC)c(OC)c3c2c1cc1cc(OC)c(OC)cc13	12µM*	4.1µM*	16µM*	2.3µM*	u	u
CC1(C)Cc2c(cnn2-c2ccc(F)cc2)C(NC(=O)CCN2CCCC2=O)C1 (configuration not stated)	u	i	0%	i	4%	18µM*
C[C@H](CO)N1C[C@H](C)[C@@H](CN(C)S(C)(=O)=O)Oc2ccc(NS(=O)(=O)c3cn(C)cn3)cc2C1=O	1%	u	9%	i	7%	5%
CN1C2CCC1/C(=C/c1cccn1C)C(=O)/C2=C\c1cccn1C	16µM*	i	-1%	i	4%	23µM*
CC(=O)C1=C(C)OC(N)=C(C#N)C1c1cc([N+](=O)[O-])ccc1Cl (configuration not stated)	3.7µM*	i	u	i	16µM*	4.1µM*
CS(=O)(=O)Nc1ccc(C(=O)Nc2ccc3ccccc3c2)cc1	5.2µM*	i	-29%	u	u	2.9µM*
C[C@@H](CN1CCC[C@H]1CN1C(N)=NC[C@@H]1Cc1ccccc1)N1C[C@@H](Cc2ccccc2)N(CCc2ccc(Cl)c(Cl)c2)C1=N	u	u	-6%	u	6%	u
N#CC1=C2SCN(C3CCCCC3)CN2C(=O)CC1c1ccc(F)cc1 (configuration not stated)	16µM*	i	x	u	x	u
CCOc1ccccc1CNC(=O)C1CCN(S(=O)(=O)N2CCC(C)CC2)CC1	u	i	1%	u	2%	u
Cc1nc2nncn2c(NCc2ccc(Cl)cc2)c1C	0.82µM*	2.6µM*	x	i	x	2.6µM*
O=C(NC(=O)c1ccccc1O)c1ccc2c(c1)CCO2	21µM*	i	-1%	i	-10%	-25%
CCOC(=O)C1=C(C)C/C(=N\NC(=O)c2ccccc2O)CC1	u	i	u	u	u	8.2µM*
Cc1cn(C)c(CC(=O)N2CCN(c3ccc(F)cc3)CC2)c1C(=O)O	-4%	i	x	i	x	4%
Nc1ccc(Oc2ccc(N)c([N+](=O)[O-])c2)cc1[N+](=O)[O-]	u	i	6%	i	-5%	0%
COc1ccc(OC)c(NC(=O)c2cc(OC(C)=O)cc(C(=O)Nc3cc(OC)ccc3OC)c2)c1	10µM*	i	-17%	u	-24%	u
O=C(N/N=C/C=C/c1ccco1)c1ccncc1	-27%	i	26%	i	-2%	-46%
O=C(Nc1ccc2c(c1)oc1ccccc12)C1CC1	9.2µM*	i	3%	i	7%	15µM*
O=C(CCS(=O)(=O)c1ccccc1)Nc1nc2cc3c(cc2s1)OCO3	u	i	u	i	-30%	u
O=C(C1CCCCC1)N(Cc1nc2sc3c(c2c(=O)[nH]1)CCCC3)Cc1cccs1	13µM*	i	u	i	u	u
SMILES	TDP1 cell noCPT	KB-3-1 cytotox	HT1080 IDH1KD tx	KB-V1 MDR tox	HT1080NT lethal	TDP1 cell CPT
CCN(CC)S(=O)(=O)c1ccc2c(c1)N(CC(=O)NCc1ccccc1)C(=O)C1CCCCN21 (configuration not stated)	-11%	i	x	i	x	u
O=C(Nc1ccc(F)cc1F)N1CCN(CCc2ccccc2)CC1	-5%	i	19%	i	20%	-4%
COc1ccccc1Oc1ccc2c(c1)C(=O)N(CC1CCCO1)C2=O (configuration not stated)	u	i	2%	i	-4%	1%
O=C(NCCC1CCCCN1S(=O)(=O)c1ccc(Cl)cc1)C(=O)NCc1cccnc1 (configuration not stated)	u	i	-10%	i	-4%	u
CCOC(=O)/C=C1\Nc2ccccc2OC1=O	10µM*	i	11%	i	4%	8.2µM*
Cc1ccc(-c2nn(CC(=O)NC3CCCC3)c3c2cnc2ccc(F)cc23)cc1C	12µM*	i	x	i	x	u
CCOC(=O)/C=C1\CC(C(=O)OCC)Oc2ccccc21 (configuration not stated)	3%	i	7%	i	1%	5%
CCOC(=O)C(CC)n1cnc2c(nnn2-c2ccc(OC)cc2)c1=O (configuration not stated)	-9%	i	0%	i	4%[9.24 µM]	5%
CCn1cc(C2=NOC(C(=O)Nc3cccc(C(C)=O)c3)C2)c(C)n1 (configuration not stated)	u	u	-29%	i	-29%	16µM*
Cn1c(CSc2ccccc2)c(C#N)c2ccccc21	-27%	i	-26%	16µM*	-2%	-3%
CC1(C)CC[C@]2(CO)CC[C@]3(C)C(=CCC4[C@@]5(C)CC[C@H](O)[C@@](C)(CO)C5CC[C@]43C)[C@@H]2C1 (some centres not stated)	u	i	10%	i	5%	u

Compound activity: PubChem BioAssay, National Center for Advancing Translational Sciences (NCATS)
